# Results reported in PubChem BioAssay AID1159580 (chemical genetic matrix, 2015).
# About 2,000 (36%) of roughly 5,500 compounds were called active. About 18% were inconclusive and are not listed. The list shows a part of the results. Unmarked numbers belong to inactive results. Cut-off read from the data, not from the text of the source: active = normalized growth mostly below about 0.91 (no sharp cut-off); inconclusive = no clear call, values can overlap the other calls; inactive = mostly above about 0.92.
# Assay: chemical genetic growth profiling, strain panel (AID 1159580);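 note: tested at 20 µM; growth read once vehicle control cultures reached saturation at 30 °C; 1 = growth at the plate median or of vehicle wells; lower values mean less growth of the strain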
# Conditions: growth OD
structure (smiles),measurement,setting,value
COc1cc2c(cc1OC)C(=O)C(CC1CCN(Cc3ccccc3)CC1)C2 (stereo not given),normalized growth,"S. cerevisiae deletion strains, locus YJR066W, strain TOR1, stronger effect = lower value",0.94
same,normalized growth,"S. cerevisiae deletion strains, locus YJR075W, strain HOC1, stronger effect = lower value",0.778 (active)
same,normalized growth,"S. cerevisiae deletion strains, locus YKL009W, strain mrt4, stronger effect = lower value",0.986
same,normalized growth,"S. cerevisiae deletion strains, locus YKL068W, stronger effect = lower value",1
same,normalized growth,"S. cerevisiae deletion strains, locus YKL085W, strain MDH1 (second series), stronger effect = lower value",1.01
same,normalized growth,"S. cerevisiae deletion strains, locus YKL085W, strain MDH1, stronger effect = lower value",1.01
same,normalized growth,"S. cerevisiae deletion strains, locus YKL160W, strain elf1, stronger effect = lower value",0.933
same,normalized growth,"S. cerevisiae deletion strains, locus YKR001C, strain vps1, stronger effect = lower value",0.913
same,normalized growth,"S. cerevisiae deletion strains, locus YKR026C, strain gcn3, stronger effect = lower value",1.06
same,normalized growth,"S. cerevisiae deletion strains, locus YKR091W, strain srl3, stronger effect = lower value",0.981
same,normalized growth,"S. cerevisiae deletion strains, locus YLL001W, strain dnm1, stronger effect = lower value",0.993
same,normalized growth,"S. cerevisiae deletion strains, locus YLL026W, stronger effect = lower value",1
same,normalized growth,"S. cerevisiae deletion strains, locus YLL041C, strain sdh2, stronger effect = lower value",0.978
same,normalized growth,"S. cerevisiae deletion strains, locus YLR027C, strain aat2, stronger effect = lower value",0.963
same,normalized growth,"S. cerevisiae deletion strains, locus YLR039C, strain RIC1, stronger effect = lower value",0.772
same,normalized growth,"S. cerevisiae deletion strains, locus YLR058C, strain SHM2, stronger effect = lower value",0.874 (active)
same,normalized growth,"S. cerevisiae deletion strains, locus YLR102C, strain apc9, stronger effect = lower value",1
same,normalized growth,"S. cerevisiae deletion strains, locus YLR113W, strain HOG1, stronger effect = lower value",1.05
same,normalized growth,"S. cerevisiae deletion strains, locus YLR221C, strain rsa3, stronger effect = lower value",0.975
same,normalized growth,"S. cerevisiae deletion strains, locus YLR258W, strain gsy2, stronger effect = lower value",0.982
same,normalized growth,"S. cerevisiae deletion strains, locus YLR262C, strain YPT6 (second series), stronger effect = lower value",0.589 (active)
same,normalized growth,"S. cerevisiae deletion strains, locus YLR262C, strain YPT6, stronger effect = lower value",0.807
same,normalized growth,"S. cerevisiae deletion strains, locus YLR268W, strain sec22, stronger effect = lower value",0.837 (active)
same,normalized growth,"S. cerevisiae deletion strains, locus YLR320W, strain mms22, stronger effect = lower value",0.928
same,normalized growth,"S. cerevisiae deletion strains, locus YLR330W, strain CHS5, stronger effect = lower value",0.953
same,normalized growth,"S. cerevisiae deletion strains, locus YLR342W, strain FKS1 (second series), stronger effect = lower value",0.909
same,normalized growth,"S. cerevisiae deletion strains, locus YLR342W, strain FKS1, stronger effect = lower value",0.989
same,normalized growth,"S. cerevisiae deletion strains, locus YLR357W, strain rsc2, stronger effect = lower value",1.13
same,normalized growth,"S. cerevisiae deletion strains, locus YLR370C, strain arc18, stronger effect = lower value",0.955
same,normalized growth,"S. cerevisiae deletion strains, locus YLR371W, strain rom2, stronger effect = lower value",0.986
same,normalized growth,"S. cerevisiae deletion strains, locus YLR384C, strain iki3, stronger effect = lower value",0.952
same,normalized growth,"S. cerevisiae deletion strains, locus YLR418C, strain cdc73, stronger effect = lower value",0.737 (active)
same,normalized growth,"S. cerevisiae deletion strains, locus YML016C, strain PPZ1, stronger effect = lower value",0.949
same,normalized growth,"S. cerevisiae deletion strains, locus YML032C, strain rad52, stronger effect = lower value",0.675 (active)
same,normalized growth,"S. cerevisiae deletion strains, locus YML120C, strain ndi1, stronger effect = lower value",0.973
same,normalized growth,"S. cerevisiae deletion strains, locus YML124C, strain tub3, stronger effect = lower value",1.02
same,normalized growth,"S. cerevisiae deletion strains, locus YMR058W, strain fet3, stronger effect = lower value",0.994
same,normalized growth,"S. cerevisiae deletion strains, locus YMR078C, strain ctf18, stronger effect = lower value",0.988
same,normalized growth,"S. cerevisiae deletion strains, locus YMR125W, strain sto1, stronger effect = lower value",0.94
same,normalized growth,"S. cerevisiae deletion strains, locus YMR129W, stronger effect = lower value",0.992
same,normalized growth,"S. cerevisiae deletion strains, locus YMR205C, strain PFK2, stronger effect = lower value",0.979
same,normalized growth,"S. cerevisiae deletion strains, locus YMR223W, strain ubp8, stronger effect = lower value",0.86 (active)
same,normalized growth,"S. cerevisiae deletion strains, locus YMR231W, strain pep5, stronger effect = lower value",0.996
same,normalized growth,"S. cerevisiae deletion strains, locus YMR263W, strain SAP30, stronger effect = lower value",0.936
same,normalized growth,"S. cerevisiae deletion strains, locus YMR307W, strain GAS1, stronger effect = lower value",0.971
same,normalized growth,"S. cerevisiae deletion strains, locus YNL067W, strain RPL9B, stronger effect = lower value",0.787 (active)
same,normalized growth,"S. cerevisiae deletion strains, locus YNL071W, strain lat1, stronger effect = lower value",0.956
same,normalized growth,"S. cerevisiae deletion strains, locus YNL128W, strain TEP1, stronger effect = lower value",0.919
same,normalized growth,"S. cerevisiae deletion strains, locus YNL153C, strain GIM3, stronger effect = lower value",0.876
same,normalized growth,"S. cerevisiae deletion strains, locus YNL183C, strain NPR1, stronger effect = lower value",0.955
same,normalized growth,"S. cerevisiae deletion strains, locus YNL209W, strain ssb2, stronger effect = lower value",0.988
same,normalized growth,"S. cerevisiae deletion strains, locus YNL233W, strain BNI4, stronger effect = lower value",0.75 (active)
same,normalized growth,"S. cerevisiae deletion strains, locus YNL248C, strain rpa49, stronger effect = lower value",0.967
same,normalized growth,"S. cerevisiae deletion strains, locus YNL250W, strain rad50, stronger effect = lower value",0.802 (active)
same,normalized growth,"S. cerevisiae deletion strains, locus YNL271C, strain bni1, stronger effect = lower value",0.977
same,normalized growth,"S. cerevisiae deletion strains, locus YNL298W, strain CLA4, stronger effect = lower value",0.918
same,normalized growth,"S. cerevisiae deletion strains, locus YNL307C, strain MCK1, stronger effect = lower value",0.665 (active)
same,normalized growth,"S. cerevisiae deletion strains, locus YNL322C, strain KRE1 (second series), stronger effect = lower value",0.981
same,normalized growth,"S. cerevisiae deletion strains, locus YNR049C, strain mso1, stronger effect = lower value",1.01
same,normalized growth,"S. cerevisiae deletion strains, locus YNR052C, strain pop2, stronger effect = lower value",0.805 (active)
same,normalized growth,"S. cerevisiae deletion strains, locus YOL006C, strain TOP1, stronger effect = lower value",0.335 (active)
same,normalized growth,"S. cerevisiae deletion strains, locus YOL012C, strain htz1",1.03
same,normalized growth,"S. cerevisiae deletion strains, locus YOL147C, strain pex11, stronger effect = lower value",0.976
same,normalized growth,"S. cerevisiae deletion strains, locus YOR001W, strain rrp6, stronger effect = lower value",0.931
same,normalized growth,"S. cerevisiae deletion strains, locus YOR061W, strain CKA2, stronger effect = lower value",0.989
same,normalized growth,"S. cerevisiae deletion strains, locus YOR069W, strain VPS5, stronger effect = lower value",1.12 [resistant] (active)
same,normalized growth,"S. cerevisiae deletion strains, locus YOR070C, strain gyp1, stronger effect = lower value",1.02
same,normalized growth,"S. cerevisiae deletion strains, locus YOR080W, strain dia2, stronger effect = lower value",0.953
same,normalized growth,"S. cerevisiae deletion strains, locus YOR083W, strain WHI5, stronger effect = lower value",0.973
same,normalized growth,"S. cerevisiae deletion strains, locus YOR106W, strain vam3, stronger effect = lower value",0.902
same,normalized growth,"S. cerevisiae deletion strains, locus YOR136W, strain idh2, stronger effect = lower value",0.984
same,normalized growth,"S. cerevisiae deletion strains, locus YOR144C, strain elg1, stronger effect = lower value",0.992
same,normalized growth,"S. cerevisiae deletion strains, locus YOR184W, strain ser1, stronger effect = lower value",0.776 (active)
same,normalized growth,"S. cerevisiae deletion strains, locus YOR231W, strain MKK1, stronger effect = lower value",0.977
same,normalized growth,"S. cerevisiae deletion strains, locus YOR265W, strain rbl2, stronger effect = lower value",0.974
same,normalized growth,"S. cerevisiae deletion strains, locus YOR270C, strain vph1, stronger effect = lower value",0.608 (active)
same,normalized growth,"S. cerevisiae deletion strains, locus YOR290C, strain snf2, stronger effect = lower value",1.04
same,normalized growth,"S. cerevisiae deletion strains, locus YOR316C, strain cot1, stronger effect = lower value",1.01
same,normalized growth,"S. cerevisiae deletion strains, locus YPL051W, strain arl3, stronger effect = lower value",0.938
same,normalized growth,"S. cerevisiae deletion strains, locus YPL055C, strain LGE1, stronger effect = lower value",0.738 (active)
same,normalized growth,"S. cerevisiae deletion strains, locus YPL078C, strain atp4, stronger effect = lower value",0.947
same,normalized growth,"S. cerevisiae deletion strains, locus YPL106C, strain sse1, stronger effect = lower value",1.12
same,normalized growth,"S. cerevisiae deletion strains, locus YPL240C, strain hsp82, stronger effect = lower value",0.996
same,normalized growth,"S. cerevisiae deletion strains, locus YPL256C, strain CLN2, stronger effect = lower value",0.952
same,normalized growth,"S. cerevisiae deletion strains, locus YPR119W, strain clb2, stronger effect = lower value",1
same,normalized growth,"S. cerevisiae deletion strains, locus YPR141C, strain kar3, stronger effect = lower value",0.975
same,normalized growth,"S. cerevisiae deletion strains, locus YPR163C, strain tif3, stronger effect = lower value",0.692 (active)
same,normalized growth,"S. cerevisiae deletion strains, locus YPR167C, strain met16, stronger effect = lower value",0.984
same,normalized growth,"S. cerevisiae deletion strains, strain wtn01, stronger effect = lower value",0.777 (active)
same,normalized growth,"S. cerevisiae strains, strain wild type, stronger effect = lower value",0.874 (active)
